Screening data as filed in PubChem BioAssay.
tim10-1 inh – growth inhibitors of tim10-1 mutant yeast. S. cerevisiae tim10-1 ts strain growth, BacTiter-Glo, 24 h. inhibition, % at 20 µM. 330,000 tested, 2.2% active. AID 463190;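 active means inhibition of at least 40%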;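 further: mutant grown at 25 °C; 0% = DMSO wells with yeast and 100% = wells holding no yeast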
tim23-1 inh – growth inhibitors of tim23-1 mutant yeast; S. cerevisiae tim23-1 growth, BacTiter-Glo luminescence, 24 h; inhibition, % at 20 µM; 330,000 tested, 1.3% active;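 active means growth inhibition of the mutant yeast at or above 50%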;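 further: temperature-sensitive mutant grown at 25 °C; plate controls were DMSO-treated mutant yeast for no effect and medium wells lacking yeast for full effect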
Yeast superoxide – caloric restriction mimetics inhibiting age-related superoxide in yeast. S. cerevisiae aged cells, superoxide DHE fluorescence; hits give low values. superoxide response (% of plate mean), % at 10 µM. 330,000 tested, 0.18% active. AID 2690;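 active means superoxide response under a set limit, about three screen SD below normal, cut at about 65% in these data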;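 further: yeast aged for seven days with compound at 30 °C before DHE staining; 100% = average MFI of all compound-treated wells on the plate with controls excluded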
TIM10 inh – TIM10 yeast growth inhibition. 330,000 tested, 1.4% active. S. cerevisiae TIM10 strain growth, BacTiter-Glo luminescence, 24 h. inhibition, % at 10 µM. AID 463195;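 active means inhibition of 40% or more at the single tested concentration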;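 further: wild-type TIM10 isogenic control strain grown at permissive 25 °C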
NLRP3 yeast inh – blocks the NALP3 inflammasome reconstituted in yeast. inhibition, % at 10 µM. Yeast reconstituted NLRP3/ASC/caspase-1, beta-gal luminescence, 24 h. AID 2825. 330,000 tested, 0.39% active;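 active means inhibition of 50% or more; inactive means inhibition below 50%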;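 further: plate controls were induced DMSO wells for no effect and uninduced yeast grown without galactose for full effect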
tim10-1 confirm – tim10-1 yeast growth inhibition, confirmed | shares compounds with tim10-1 inh | AID 463213 | inhibition, % at 20 µM | S. cerevisiae tim10-1 ts strain growth, BacTiter-Glo, 24 h | 7,400 tested, 56% active;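 active means inhibition of yeast growth at or above a set limit in either of two repeat tests at 20 µM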;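 further: tim10-1 mutant grown at permissive 25 °C to find synthetic lethal compounds; 0% = DMSO yeast wells and 100% = medium wells without yeast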
Active calls of the source: *. A selection: hits, their analogues and other compounds. The true share with any hit is near 3.8%.

`CC(C)n1c(O)c(N=NC(=O)Cn2ccc(C(F)(F)F)n2)c2ccccc21` gave tim10-1 inh 44*, tim23-1 inh 8, Yeast superoxide 103, TIM10 inh 15, NLRP3 yeast inh -11 and tim10-1 confirm 28.
`CC(=O)N1CCN(C(=S)c2ccc(N(C)C)cc2)CC1` gave tim10-1 inh 17, tim23-1 inh 9, Yeast superoxide 92, TIM10 inh 10 and NLRP3 yeast inh 1.
CC1(C)CC2CC(C)(CN2S(=O)(=O)c2cccc(N)c2)C1 (configuration not stated) was read as tim10-1 inh 48*, tim23-1 inh 27, Yeast superoxide 108, TIM10 inh 35, NLRP3 yeast inh 2 and tim10-1 confirm 39*.
N/C(=N\OC(=O)COc1ccc(Cl)cc1)c1cccnc1 was read as tim10-1 inh 10, tim23-1 inh 1, Yeast superoxide 109, TIM10 inh 15 and NLRP3 yeast inh 30.
For O=C(Cc1cccc(C(F)(F)F)c1)OCC(=O)N1CCN(S(=O)(=O)c2ccc(Cl)cc2)CC1 the results were tim10-1 inh 47*, tim23-1 inh 18, Yeast superoxide 100, TIM10 inh 8, NLRP3 yeast inh 8 and tim10-1 confirm 15.
Screening CCNC(=S)NNC(=O)c1cc(-c2cccc(OCC)c2)nc2ccccc12 returned tim10-1 inh 37, tim23-1 inh 22, Yeast superoxide 113, TIM10 inh 15 and NLRP3 yeast inh 7.
`O=[N+]([O-])c1cc(Cl)ccc1N1CCN(c2ccccc2O)CC1` gave tim10-1 inh 59*, tim23-1 inh 37, Yeast superoxide 92, TIM10 inh 40, NLRP3 yeast inh 6 and tim10-1 confirm 53*.
Screening O=C(/C=C/c1ccccc1)CC(O)(c1ccccc1)C(F)(F)F (configuration not stated) returned tim10-1 inh 45*, tim23-1 inh 31, Yeast superoxide 94, TIM10 inh 27, NLRP3 yeast inh 42 and tim10-1 confirm 39*.
Cc1ccc(N2CCN(C(=O)c3ccccc3)CC2)c(C)c1 was read as tim10-1 inh 10, tim23-1 inh 21, Yeast superoxide 81, TIM10 inh 17 and NLRP3 yeast inh -8.
`O=C(O)C1CC=CCC1C(=O)NCCc1cccc(Cl)c1` (configuration not stated) gave tim10-1 inh 13, tim23-1 inh -1, Yeast superoxide 122, TIM10 inh 8 and NLRP3 yeast inh 22.
`O=C(/C=C/c1ccc(Cl)cc1Cl)N1CCN(c2ccc([N+](=O)[O-])c(N3CCOCC3)c2)CC1` gave tim10-1 inh 42*, tim23-1 inh 13, Yeast superoxide 101, TIM10 inh 13, NLRP3 yeast inh 6 and tim10-1 confirm 16.
Screening Cc1noc(C)c1CC(=O)N1CCCC(C(=O)c2ccc(C(C)(C)C)cc2)C1 (configuration not stated) returned tim10-1 inh 41*, tim23-1 inh 16, Yeast superoxide 95, TIM10 inh 30, NLRP3 yeast inh 13 and tim10-1 confirm 22.
Cn1nc(C(F)(F)F)c(-c2ccc(Br)cc2)c1NC(=O)c1ccco1 was read as tim10-1 inh 40*, tim23-1 inh 32, Yeast superoxide 120, TIM10 inh 3, NLRP3 yeast inh 13 and tim10-1 confirm 14.
Screening CCOc1ccc(NC(=S)N2C3CCCC2CC(NC(=O)C2CC2)C3)cc1 (configuration not stated) returned tim10-1 inh 8, tim23-1 inh -1, Yeast superoxide 103, TIM10 inh -15 and NLRP3 yeast inh 24.
`COc1cc(C(=O)N/N=C/c2ccc(OC(=O)c3cccc(C)c3)cc2)ccc1O` gave tim10-1 inh 0, tim23-1 inh 11, Yeast superoxide 88, TIM10 inh 5 and NLRP3 yeast inh 22.
`COc1ccc(C(=O)/C=C/c2ccccc2)c(O)c1` gave tim10-1 inh 49*, tim23-1 inh 34, Yeast superoxide 86, TIM10 inh 40, NLRP3 yeast inh 20 and tim10-1 confirm 47*.
S=c1[nH]nc(COc2ccccc2)n1/N=C/c1cccs1 was read as tim10-1 inh 42*, tim23-1 inh 43, Yeast superoxide 88, TIM10 inh 33, NLRP3 yeast inh 18 and tim10-1 confirm 13.
`COc1ccc(Cl)cc1NC(=S)NCCc1ccc(F)cc1` gave tim10-1 inh 51*, tim23-1 inh 34, Yeast superoxide 118, TIM10 inh 33, NLRP3 yeast inh -61 and tim10-1 confirm 34*.
Screening CSc1nc2ccsc2c(=O)n1-c1ccccc1 returned tim10-1 inh -12, tim23-1 inh -5, Yeast superoxide 89, TIM10 inh -13 and NLRP3 yeast inh 17.
`O=C(CCCc1nc(-c2ccccc2Cl)no1)NC1CCCC1` gave tim10-1 inh 29, tim23-1 inh 12, Yeast superoxide 112, TIM10 inh -1 and NLRP3 yeast inh 6.
For CCOC(=O)C1=C(C)N(CC)C(=S)NC1c1ccccc1OC(F)F (configuration not stated) the results were tim10-1 inh 29, tim23-1 inh 25, Yeast superoxide 95, TIM10 inh 11 and NLRP3 yeast inh 7.
CCCCN(C(=O)C1CC1)C1CCS(=O)(=O)C1 (configuration not stated) was read as tim10-1 inh 11, tim23-1 inh 4, Yeast superoxide 101, TIM10 inh -5 and NLRP3 yeast inh 10.
Cc1cccc(C2=NN(c3ccc(Br)cc3)[C@@H](C(=O)N3CCOC3=O)[C@@H]2c2ccc(F)cc2)c1 was read as tim10-1 inh 19, tim23-1 inh 17, Yeast superoxide 103, TIM10 inh 9 and NLRP3 yeast inh 10.
Screening CS/C(=N/S(=O)(=O)c1ccc(C)cc1)c1ccccc1 returned tim10-1 inh -5, tim23-1 inh 15, Yeast superoxide 107, TIM10 inh -9 and NLRP3 yeast inh -16.
COc1ccc(NC(=O)N2CCCc3cc(C)ccc32)c(OC)c1 was read as tim10-1 inh 23, tim23-1 inh 26, Yeast superoxide 105, TIM10 inh 7 and NLRP3 yeast inh 20.
`CCC(C(=O)OCC(=O)Nc1cccc(C(C)=O)c1)c1ccccc1` (configuration not stated) gave tim10-1 inh 17, tim23-1 inh -7, Yeast superoxide 134, TIM10 inh 31 and NLRP3 yeast inh 19.
c1ccc(-n2nnnc2-c2cnc(-c3cccnc3)nc2-c2cccs2)cc1 was read as tim10-1 inh 7, tim23-1 inh 28, Yeast superoxide 106, TIM10 inh 5 and NLRP3 yeast inh -7.
`COc1ccc(/C=C/C(=O)NC(=S)NNC(=O)[C@H]2C[C@@H]2c2ccccc2)cc1OC` gave tim10-1 inh 48*, tim23-1 inh 1, Yeast superoxide 123, TIM10 inh 4, NLRP3 yeast inh 3 and tim10-1 confirm 11.
